Reference: PubChem BioAssay AID1461 (National Center for Advancing Translational Sciences (NCATS), 2008)
Hit rate of the full screen: of about 220,000 compounds, about 2,300 (1%) were called active. Roughly 6% stayed inconclusive and do not appear here. Calls follow the shape of the dose curve; as a rule, active = well fitted inhibition curve with a large enough effect; inconclusive = small, poorly fitted or top-dose-only effect, or effect the other way; inactive = no such curve, though single readings can be large or run the other way. What follows is part of a selection rich in actives, with near analogues and random picks from the rest.

Target: Neuropeptide S receptor (Homo sapiens) (UniProt Q6W5P4)
Test: qHTS Assay for Antagonists of the Neuropeptide S Receptor: cAMP Signal Transduction; also: nearly all actives have a fitted effect of over 50% in size
Settings: CHO-NPSR cells, cAMP TR-FRET, antagonist mode; series mostly up to 38.3 µM; activity change, negative = inhibition: at the top concentration
Source text: NIH Chemical Genomics Center [NCGC] NIH Molecular Libraries Probe Production centers Network [MLPCN] MLPCN Grant: X01-DA026210-01 Assay Submitter (PI): Heilig, Markus Alexander NCGC Assay Overview: Neuropeptide S receptor (NPSR), previously known as GPR154, is a recently de-orphanized G protein coupled receptor. Its endogenous ligand is the 20 amino acids peptide Neuropeptide S (NPS). […] NPS and its receptor are found in various tissues. Specifically they are highly expressed in brain areas that have been implicated in modulation of arousal, stress and anxiety. Central administration of NPS in mice produces an unusual profile of activity by inducing wakefulness and arousal, while at the same time suppressing anxiety. Therefore, NPSR may represent a novel drug target for the treatment of sleep and anxiety disorders. To identify NPSR antagonists, we developed a cell-based cAMP assay. NPS can stimulate the production of cAMP in Chinese hamster ovary cells stably expressing NPS receptor. This change in intracellular cAMP level can be detected by a homogeneous LANCE cAMP assay based on the TR-FRET (time resolved fluorescence resonance energy transfer) between a europium-labeled cAMP tracer complex and a cAMP-specific antibody labeled with Alexa Fluor 647. The europium-labeled cAMP tracer complex is formed by the tight interaction between Biotin-cAMP (b-cAMP) and streptavidin labeled with Europium-W8044 chelate (Eu-SA). Light pulse at 320 nm excites the europium of the cAMP tracer and the energy emitted is transferred to the Alexa molecule bound to the cAMP antibody, generating a TR-FRET signal at 665 nm. Residual energy from the europium will produce a light at 620 nm. The native unlabeled cAMP from cell lysates competes with the europium-cAMP tracer for antibody binding and reversely reduces the emission signal of Alexa by interrupting FRET between the two labeled molecules. Both emission signals from the FRET donor (620 nm) and the acceptor (665 nm) can be detected by a plate reader in the TRF mode. Expression of result in fluorescence ratio (665 nm/620 nm) helps to normalize differences due to cell density and reagent dispensing. This assay was successfully optimized to a 1536-well plate format.
NCGC Assay Protocol Summary: A Chinese hamster ovary (CHO) cell line stably expressing the NPS receptor (CHO-NPSR) was obtained from Dr. Heilig lab at NIAAA and maintained in F-12 Kaighn's media (Invitrogen, Carlsbad, CA, 21127) supplemented with 10 % FBS, 100 units/ml penicillin, 100 ug/ml streptomycin and 250 ug/ml geneticin at 37C, 5% CO2 in a humidified atmosphere. Before the assay, aliquots of cells were frozen and stored at -135C. The assay was performed in 1536-well format. Data are reported for both the ratio of the two emission wavelengths, and also for the component 'donor' channel, Em2=620. Data were normalized to the controls for basal activity (DMSO only) and 100% inhibition (No NPS control). IC50 values were determined from concentration-response data modeled with the standard Hill equation. NPS 1536-well assay protocol: (1) Fresh or frozen CHO-NPSR cells were suspended in F-12 Kaighn's media supplemented with 10 % FBS, 100 units/ml penicillin and 100 ug/ml streptomycin. Cells were plated at 4 ul/well (1200 cells) to white, tissue culture treated 1536-well plates, and then cultured at 37C, 5 % CO2 for 16 to 30 hours. (2) Add 23 nl/well of compound in DMSO solution. The final titration for each compound was between 0.6 nM and 46 uM. (3) Add 1 ul of stimulation reagent (1X HBSS buffer, 5 mM HEPES, 0.1% BSA, 500 uM RO-201724 (Sigma-Aldrich, B8279), 1.5% Alexa 647-labeled anti-cAMP antibody (from Perkin Elmer), 100 nM NPS) (4) Incubation at 37C, 5 % CO2 for 60 min. (5) Add 1 ul/well detection reagent. Detection reagent was prepared by adding biotin labeled cAMP (4%), streptavidin labeled with Europium-W8044 chelate (1.33%) and TritonX-100 (1%) to detection buffer. […]
% is scaled to controls: 0 for no effect and ±100 for the full control effect; potency is read from the fitted curve at half-maximal effect.

Chain of Neuropeptide S receptor (Homo sapiens) (Q6W5P4 whole entry, looked up): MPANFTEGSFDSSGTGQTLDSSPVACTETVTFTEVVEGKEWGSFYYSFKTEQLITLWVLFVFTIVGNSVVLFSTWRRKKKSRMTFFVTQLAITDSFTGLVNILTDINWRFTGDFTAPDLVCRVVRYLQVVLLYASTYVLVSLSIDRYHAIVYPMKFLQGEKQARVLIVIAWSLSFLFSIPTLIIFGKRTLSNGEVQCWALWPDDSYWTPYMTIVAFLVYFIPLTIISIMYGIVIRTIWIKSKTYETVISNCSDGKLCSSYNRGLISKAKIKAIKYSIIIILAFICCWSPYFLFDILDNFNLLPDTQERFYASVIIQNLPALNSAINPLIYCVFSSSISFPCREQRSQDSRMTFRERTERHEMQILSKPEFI

| Compound | activity change, negative = inhibition | Potency |
| --- | --- | --- |
| O=C(CC(=O)Nc1ccc(Cl)c(Cl)c1)N/N=C/c1ccc(O)cc1 | 17.9% (inactive) | – |
| Cc1cccc(NC(=O)c2sc(-c3ccccc3)nc2-c2ccc([N+](=O)[O-])cc2)c1 | -3.9% (inactive) | – |
| Cc1ccc(S(=O)(=O)N2CC(=O)Nc3ccccc32)cc1C | 6.63% [at 46.1 µM] (inactive) | – |
| O=C(Nc1ccccc1)/C(=C/c1ccc([N+](=O)[O-])cc1)NC(=O)c1ccccc1 | 4.16% (inactive) | – |
| COc1ccccc1P(=O)(c1ccccc1)c1ccccc1NC(C)=O (stereo not given) | 17.4% (inactive) | – |
| O=C(C[n+]1ccc2c(c1)nnn2-c1ccccc1)c1ccc(Cl)cc1 | -24.3% (inactive) | – |
| CC(=O)Nc1ccc(NC(=O)CSc2ncnc3c2cnn3Cc2ccccc2)cc1 | 4.76% (inactive) | – |
| CSc1c(SCc2ccccc2)cnn(Cc2ccccc2)c1=O | – | 10 µM (active) |
| C=CCn1c(=S)[nH]c2nc3c(cc2c1=O)COC(C)(C)C3 | 1.99% [at 46.1 µM] (inactive) | – |
| COc1ccc(Br)c2c1C(=O)CC2 | -25.8% (inactive) | – |
| O=C1CN(c2nc(-c3ccccc3)c3cc(Br)ccc3n2)c2ccccc2N1 | – | 6.31 µM (active) |
| CC(=O)NCc1ccc(S(=O)(=O)NC2CCN(Cc3ccccc3)CC2)cc1 | 23.9% (inactive) | – |
| O=S(=O)(c1ccc(F)cc1)N1CC=C(c2ccccc2)CC1 | -0.503% [at 7.67 µM] (inactive) | – |
| Cn1c(SCC(=O)N2CCOCC2)nnc1-c1ccc2ncccc2c1 | 7.2% (inactive) | – |
| COC(=O)c1cc(NC(=O)c2ccco2)ccc1N1CCOCC1 | -5.71% (inactive) | – |
| COC(=O)c1cn(C(=O)c2ccc(Cl)cc2)c2ccccc12 | -27% (inactive) | – |
| CCOC(=O)NNc1cc(C(F)(F)F)ccn1 | -10.8% (inactive) | – |
| O=C(Cn1nnc(N2CCCCC2)n1)c1ccc(Cl)c(Cl)c1 | 3.87% (inactive) | – |
| Cc1ccc(SC(CC(=O)c2ccc(C(C)(C)C)cc2)C(=O)O)cc1 (stereo not given) | – | 10 µM (active) |
| COc1ccc(CN2CCOC2=O)cc1OC | -18.3% (inactive) | – |
| O=C(Nc1cccc(Cl)c1)c1cc([N+](=O)[O-])ccc1N1CCN(CCO)CC1 | – | 10 µM (active) |
| CC(C)=CCc1c(O)c(CC=C(C)C)c2occ(-c3ccc(O)cc3)c(=O)c2c1O | -56.7% (inactive) | – |
| N#CC1=C(SCc2ccc(C#N)cc2)N=C(N)C(c2nc(-c3ccccc3)cs2)C12CCCCC2 (stereo not given) | – | 3.98 µM (active) |
| O=c1ccnc(Nc2ccc(Cl)cc2)[nH]1 | 1.3% [at 7.67 µM] (inactive) | – |
| COc1ccccc1C1/C(=C(/O)c2ccc(OC(C)C)cc2)C(=O)C(=O)N1c1cc(C)on1 (stereo not given) | -10.3% [at 46.1 µM] (inactive) | – |
| COc1ccc(C2/C(=C(/O)c3ccccc3)C(=O)C(=O)N2c2ncccn2)cc1OC (stereo not given) | 1.24% (inactive) | – |
| Cc1cccc2c1-c1sc(C(=O)NCCCN3CCc4ccccc4C3)cc1CO2 | -16.1% (inactive) | – |
| COc1cc2c(cc1OC)C(/C=C/c1ccco1)=NCC2 | -41.7% (inactive) | – |
| O=c1[nH]nc(SCCS(=O)(=O)c2ccc(F)cc2)n1-c1ccccc1C(F)(F)F | 13.4% (inactive) | – |
| Cc1ccc(NC(=O)C/C(N)=N/O)cc1Cl | -0.778% [at 7.67 µM] (inactive) | – |
